Results on 102 compounds are retold here after PubChem BioAssay AID588742 (Southern Research Specialized Biocontainment Screening …, 2011).

Hit rate of the full screen: of about 1,800 compounds, about 410 (23%) were called active. These entries were drawn from the full list. Entries with a potency or affinity are not part of this list. Unmarked numbers belong to inactive results. No rule for the calls is given here.

The test can be described thus: viability of Vero cells under compound – cytotoxicity control for flavivirus capping enzyme inhibitors (AID 588742). To be noted: cytotoxicity counter-screen; series mostly up to 40 µM; viability: at the top concentration. A general note: A counterscreen serves to expose hits that act by an unwanted route or on another target.
For the compound `CC1=NN(c2ccc(C)cc2C)C(=O)C1C(c1ccccc1)C1C(=O)N(c2ccc(C)cc2C)N=C1C` (configuration not stated), the viability (in general, a read-out of living cells in per cent, often relative to untreated cells) was 92.2%.

As for `O=C(O)c1ccccc1-c1ccccc1C(=O)Nc1ccc2c(c1)oc(=O)c1ccccc12`, the “viability” value is 108%.

Consider `Cc1cc(C)c(C(=O)COc2cccnc2[N+](=O)[O-])cc1C`, for which the “viability” value was 99%.

For the compound `Nc1scc2c(C(=O)N/N=C/c3ccc(Cl)cc3)nn(-c3ccccc3)c(=O)c12`, the “viability” value is 94%.

Take `COc1ccc(/C=N/NC(=O)c2nn(-c3ccccc3)c(=O)c3c(N)scc23)cc1`: the “viability” value is 94%.

Take `Cc1[nH]c(=O)c(C#N)c(C)c1CCC(=O)Nc1cc(S(C)(=O)=O)ccc1Cl`: the “viability” value was 105%.

Regarding `N#Cc1c([N+](=O)[O-])cc([N+](=O)[O-])cc1S(=O)(=O)Cc1ccccc1`, the “viability” value was 96.8%.

On to `CSc1nc(SCC(=O)O)c2sc3nc(-c4ccccc4)c4c(c3c2n1)CCC4`, for which the “viability” value is 95.7%.

`CCCS(=O)(=O)c1nc(S(=O)(=O)c2ccc(C)cc2)c(N2CCC(O)CC2)s1`: the “viability” value was 103%.

`O=C(O)c1cccc2c1C(=O)c1ccc(-c3ccc(F)cc3OCc3ccccc3)cc1S2(=O)=O`: the “viability” value was 109%.

As for `Cc1nc(N2C(=O)C(=O)/C(=C(/O)c3ccccc3)C2c2ccco2)sc1C` (configuration not stated), the “viability” value is 85%.

Turning to `CCCOc1ccc(/C=C2/C(=O)ON=C2C)cc1OCC`, the “viability” value was 105%.

In the case of `C=CCOc1ccc(/C=C2/C(=O)ON=C2C)cc1OCC`, the “viability” value was 102%.

Consider `CCc1cc(=O)oc2cc(OCC(=O)NCCCn3ccnc3)c(Cl)cc12`, for which the “viability” value was 98.5%.

With `CC1(C)CC(=O)C(=Cc2cn(CCC#N)nc2-c2ccc(F)cc2)C(=O)C1`, the “viability” value is 105%.

Regarding `CCOc1cc(/C=C2\NC(=O)NC2=O)cc([N+](=O)[O-])c1O`, the “viability” value was 112%.

On to `COc1ccc(NC(=O)Nc2c(O)ccc3ccccc23)cc1`, for which the “viability” value was 94.1%.

Consider `COc1ccc2c(c1)Cc1cc(NC(=O)c3ccccc3-c3ccccc3C(=O)O)ccc1-2`, for which the “viability” value is 95.3%.

In the case of `COc1ccccc1NC(=O)NNC(=O)c1cc2ccccc2cc1O`, the “viability” value was 84.9%.

For the compound `O=C(NCCCl)NNC(=O)c1cc2ccccc2cc1O`, the “viability” value is 94.7%.

Turning to `O=C1c2ccccc2C(O)(c2ccccc2)N1c1ccc([N+](=O)[O-])cc1Cl` (configuration not stated), the “viability” value was 90.8%.

For `CCC1(C)Cc2c(sc3[nH]c(=O)[nH]c(=O)c23)CS1` (configuration not stated), the “viability” value is 104%.

For `CC1(C)Cc2c(sc3nc4n(-c5ccccc5)c(=O)c(CCC(=O)O)nn4c(=O)c23)CO1`, the “viability” value is 108%.

In the case of `CCOc1cc(/C=N/N=C2/NC(=O)C(CC(=O)O)S2)ccc1OCc1ccccc1Cl` (configuration not stated), the “viability” value was 100%.

For the compound `COc1ccccc1N1CCN(/N=C/c2cccc(OC)c2O)CC1`, the “viability” value was 99.3%.

In the case of `CCOc1ccccc1CNc1ccc(O)cc1`, the “viability” value is 96.2%.

In the case of `Oc1ccc(NCc2ccccc2OCc2ccccc2F)cc1`, the “viability” value is 97.6%.

As for `CCOC(=O)c1c(/N=C/c2cccc([N+](=O)[O-])c2O)sc(C)c1C`, the “viability” value was 105%.

On to `COc1ccc(/C=c2\sc3nc(=O)c(C)nn3c2=O)c(OC)c1`, for which the “viability” value was 100%.

Consider `C=CCOC(=O)C1=C(C)N=c2s/c(=C3\C(=O)N(CC(=O)O)c4ccccc43)c(=O)n2C1c1ccc(OC)cc1` (configuration not stated), for which the “viability” value was 105%.

For `COC(=O)C1=CN(c2cccc(C)c2)C=C(C(=O)OC)C1c1cc(OC)c(O)c([N+](=O)[O-])c1`, the “viability” value is 96.7%.

As to `Cc1ccc(S(=O)(=O)Nn2c(C)ccc2C)cc1`, the “viability” value was 97.7%.

Consider `Cc1ccc(C(c2c(O)nc3n(c2=O)CCS3)c2c(O)nc3n(c2=O)CCS3)cc1`, for which the “viability” value is 97.4%.

On to `NS(=O)(=O)c1ccc(N=Nc2c(O)c(C(=O)O)cc3ccccc23)cc1`, for which the “viability” value was 117%.

Take `CC(=O)N1c2ccc(S(=O)(=O)N(C)CC(=O)NCc3ccc(C)cc3)cc2CC1C` (configuration not stated): the “viability” value is 89.4%.

For `COc1cc(/C=C/c2[nH]c(=O)[nH]c(=O)c2[N+](=O)[O-])cc([N+](=O)[O-])c1O`, the “viability” value was 92.2%.

Take `CCCOc1ccc(C(=O)N/N=C/c2ccc(-c3ccc(S(=O)(=O)Nc4ncccn4)cc3)o2)cc1`: the “viability” value is 97.5%.

As for `O=C(/C=C/Nc1ccc(S(=O)(=O)Nc2ncccn2)cc1)c1cccs1`, the “viability” value is 106%.

As for `O=C1NN(c2ccccc2)C(=O)/C1=C/c1ccc(-c2ccc(C(=O)O)cc2)o1`, the “viability” value was 108%.

Take `Nc1nc2ncc(C(=O)c3cc(Cl)cc(Cl)c3O)cc2s1`: the “viability” value was 95.3%.

For `C=CCn1c(=O)c(CCC(=O)Nc2ccc(N3CCOCC3)cc2)nc2cc(C(F)(F)F)ccc21`, the “viability” value was 90.6%.

As to `CC1(OC(=O)c2ccco2)C(=O)C=C2C=C(C3CC3)OC=C2C1=O` (configuration not stated), the “viability” value was 96.2%.

Take `O=C(CCC1CCCC1)NNC(=O)c1cc2ccccc2cc1O`: the “viability” value is 87.1%.

As to `O=C(NC1CCCCC1)c1cc2ccccc2cc1O`, the “viability” value is 94.5%.

As for `C/C(=N/NC(=O)c1cc(O)c(O)c(O)c1)c1ccc([N+](=O)[O-])cc1`, the “viability” value is 99.6%.

For the compound `Cc1cc(C)c2nc(N3C(=O)C(O)=C(C(=O)c4ccco4)C3c3ccc(O)cc3)sc2c1` (configuration not stated), the “viability” value was 96.7%.

In the case of `O=C(CNS(=O)(=O)c1ccc2ccccc2c1)OCC(=O)c1ccc(Br)s1`, the “viability” value is 93.8%.

Consider `O=C(c1ccccc1)c1ccc(OCC(O)CN2CCN(S(=O)(=O)N3CCCCC3)CC2)cc1` (configuration not stated), for which the “viability” value is 87.1%.

Take `CC(C)c1ccc(Nc2ccc(C(=O)O)cc2[N+](=O)[O-])cc1`: the “viability” value was 101%.

With `CCc1nnc(N/N=C/c2ccc(N3CCC(C)CC3)c([N+](=O)[O-])c2)n1N`, the “viability” value was 89.8%.

As to `COc1ccc(C2CC(c3ccccc3)=NN2c2ccc(Cl)c(C(=O)O)c2)cc1` (configuration not stated), the “viability” value was 91.2%.

Consider `O=C(CCN1C(=O)/C(=C\C=C\c2ccccc2)SC1=S)Nc1ccccc1C(=O)O`, for which the “viability” value was 95.4%.

`O=C1CCC/C(=N/Nc2ccc(Cl)cc2)C1`: the “viability” value is 89.1%.

Regarding `COc1cc(C2C(C#N)=C(N)OC3=C2C(=O)CC(C)(C)C3)c([N+](=O)[O-])cc1OC` (configuration not stated), the “viability” value is 108%.

As to `Cc1[nH]c2ccccc2c1C1=CC(=O)C=CC1=O`, the “viability” value is 89.9%.

In the case of `COc1ccc2c([N+](=O)[O-])c(Cl)[nH]c2c1`, the “viability” value was 104%.

With `CC(=O)N1CCN(c2ccc(NCc3ccc(Br)o3)cc2)CC1`, the “viability” value is 106%.

As for `Cc1nc2nc(-c3cccs3)cn2nc1C`, the “viability” value was 95.6%.

In the case of `CCCCCCCC1=NN(c2ccc(S(=O)(=O)O)cc2)C(=O)C1N=O` (configuration not stated), the “viability” value is 100%.

With `COC(=O)c1ccc(N2NC(=O)/C(=C/c3ccc(OC)c(OC)c3)C2=O)cc1`, the “viability” value is 98.2%.

`O=C1NN(c2ccccc2)C(=O)/C1=C\c1cccc(OC(=O)c2cccs2)c1`: the “viability” value was 103%.

As to `Cc1cccc(N/N=C/c2ccc(O)c(O)c2O)c1`, the “viability” value was 103%.

For `COCCNC(=O)Nc1ccc2nc(-c3ccco3)c(-c3ccco3)nc2c1`, the “viability” value is 102%.

On to `Oc1ccc(/C=N/N2CCOCC2)c(O)c1O`, for which the “viability” value was 102%.

Turning to `CN=c1scc(C)n1/N=C/c1ccc(O)c(O)c1O`, the “viability” value is 95.4%.

Take `Cc1nc2ccccc2c(=O)n1/N=C/c1ccc(O)c(O)c1O`: the “viability” value is 99.3%.

As to `C#CCOc1ccc(/C=C2/C(=O)ON=C2C)cc1Cl`, the “viability” value is 98.1%.

Consider `O=C1CCNc2cc3ccccc3cc21`, for which the “viability” value was 83.9%.

Take `COc1ccc(C2C(C#N)=C(N)Oc3c2c(C)nn3-c2ccccc2)cc1Cn1nc(C)c([N+](=O)[O-])c1C` (configuration not stated): the “viability” value was 94.7%.

In the case of `O=c1[nH]n2c(=O)c3c([nH]c2c1N=Nc1cccc(C(F)(F)F)c1)CCCC3`, the “viability” value is 101% [at 20 µM].

Regarding `O=c1oc2ccccc2c(O)c1/C=C1\C=Nc2ccccc21`, the “viability” value was 91.5%.

As to `CCOc1ccc(N2C(=O)C(Cl)=C(N3CCOCC3)C2=O)cc1`, the “viability” value was 98.1%.

In the case of `COC(=O)c1c(C)c2c(C)cc3ccccn3c-2c1C(=O)OC`, the “viability” value was 101%.

In the case of `Cc1c(CCC(=O)O)c(=O)oc2c(C)c(OCc3cc4c(cc3Cl)OCO4)ccc12`, the “viability” value is 94.4%.

As for `C=CCN=C1N[C@@H](c2cccc(C(F)(F)F)c2)C(C(=O)OC)=C(C)N1CC`, the “viability” value is 96.3%.

In the case of `Cc1c(OC(=O)c2ccc([N+](=O)[O-])cc2)c2c(c[n+]1C)COC(C)(C)OC2`, the “viability” value is 102%.

As for `CCOC(=O)c1cc(-c2ccc(/C=C3/C(=O)NC(=O)C(C#N)=C3C)o2)ccc1Cl`, the “viability” value was 115%.

Consider `CCC(c1ccccc1)C(CC)c1cc(O)c(O)c(O)c1` (configuration not stated), for which the “viability” value is 87.2%.

As for `N#CC1=C(N)C2=C(N3CCCCC3)CCCC2C1(C#N)C#N` (configuration not stated), the “viability” value is 95.8%.

Take `COc1ccc(C2Nc3cccc4cccc(c34)N2)cc1`: the “viability” value was 106%.

As for `COc1ccc(-c2cc(-c3ccc(Cl)cc3)c(C#N)c(SCC(=O)O)n2)cc1`, the “viability” value was 82.6%.

As for `CCOC(=O)/C(C#N)=C/c1c(N2CCN(CC)CC2)nc2c(C)cccn2c1=O`, the “viability” value was 102%.

In the case of `COc1ccccc1N(O)C1CC(=O)N(c2ccc(F)cc2)C1=O` (configuration not stated), the “viability” value is 105%.

In the case of `CC(=O)N(C1=C(Cl)C(=O)c2ccccc2C1=O)c1ccc(C(=O)O)cc1`, the “viability” value was 114% [at 20 µM].

As for `O=S(c1ccccc1O)S(=O)c1ccccc1O` (configuration not stated), the “viability” value was 106%.

Turning to `Cc1cc(=O)n(CCc2ccccc2)c(O)c1C#N`, the “viability” value is 105%.

On to `CC1CC2=C(NC(=S)NC2c2ccccc2F)/C(=C/c2ccccc2F)C1` (configuration not stated), for which the “viability” value is 85.3%.

`COc1ccc(N2C(=O)C(Cl)=C(N3CCOCC3)C2=O)cc1`: the “viability” value is 97.6%.

Take `O=C1N=c2ccc(Br)cc2=C1c1sc(=S)n(NS(=O)(=O)c2ccccc2)c1O`: the “viability” value is 91.5%.

With `COC(=O)CN(c1ccccc1C)S(C)(=O)=O`, the “viability” value was 97%.

`COc1cccc(/C=C2\SC(=S)N(C(Cc3ccccc3)C(=O)O)C2=O)c1` (configuration not stated): the “viability” value is 95.1%.

Turning to `COc1ccc(-c2csc(NC(=O)CSc3nc(C)nc4sc(C(=O)O)c(C)c34)n2)cc1`, the “viability” value is 94.1%.

Turning to `Oc1ccc(/C=N/NC(=S)Nc2cccnc2)c(O)c1O`, the “viability” value is 92.2%.

With `CCSc1ncc(Cl)c(C(=O)N(Cc2ccc(N(C)C)cc2)C2CCS(=O)(=O)C2)n1` (configuration not stated), the “viability” value was 93.8%.

As for `CCN(CCO)c1ccc(NC(=S)Nc2cccc(S(=O)(=O)N(C)C)c2)cc1`, the “viability” value was 95.5%.

With `COc1ccc(NC(=S)NNc2ccc(S(=O)(=O)Nc3ccccc3C(=O)O)cc2[N+](=O)[O-])cc1`, the “viability” value was 103%.

As for `O=C1c2ccccc2C(=O)N1OS(=O)(=O)c1ccc(F)cc1`, the “viability” value is 101%.

As for `CC(C)=CCC1=C(OCC(=O)O)C(=O)c2ccccc2C1=O`, the “viability” value is 92.7%.

In the case of `CN(C)NC(=S)Nc1ccc2nc(-c3ccccn3)c(-c3ccccn3)nc2c1`, the “viability” value is 101%.

Consider `CC(C)c1ccc(S(=O)(=O)c2n[nH]n3c2nc(=O)c2ccccc23)cc1`, for which the “viability” value is 103%.

Turning to `CC(C)c1ccc(S(=O)(=O)/N=C2\C=C(NS(=O)(=O)c3ccccc3)C(=O)c3ccccc32)cc1`, the “viability” value was 80%.

In the case of `Cc1ccc(C(C2C(=O)CC(C)(C)CC2=O)C2C(=O)CC(C)(C)CC2=O)s1`, the “viability” value was 93.8%.
